Bioassay records from PubChem.
The list is not random: actives were taken first. Their share in the collection is about 4%.
Mdm2 MdmX PPI – inhibitors of human Mdm2/MdmX interaction | AID 485346 | SaOS-2 split-luciferase Mdm2/MdmX complementation, luminescence | O15151+Q00987 | inhibition, % at 8 µM | 3% of 330,000 active;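 active means inhibition of at least 50% at 8 µM in the primary screen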
Target sequence (O15151 whole entry, looked up): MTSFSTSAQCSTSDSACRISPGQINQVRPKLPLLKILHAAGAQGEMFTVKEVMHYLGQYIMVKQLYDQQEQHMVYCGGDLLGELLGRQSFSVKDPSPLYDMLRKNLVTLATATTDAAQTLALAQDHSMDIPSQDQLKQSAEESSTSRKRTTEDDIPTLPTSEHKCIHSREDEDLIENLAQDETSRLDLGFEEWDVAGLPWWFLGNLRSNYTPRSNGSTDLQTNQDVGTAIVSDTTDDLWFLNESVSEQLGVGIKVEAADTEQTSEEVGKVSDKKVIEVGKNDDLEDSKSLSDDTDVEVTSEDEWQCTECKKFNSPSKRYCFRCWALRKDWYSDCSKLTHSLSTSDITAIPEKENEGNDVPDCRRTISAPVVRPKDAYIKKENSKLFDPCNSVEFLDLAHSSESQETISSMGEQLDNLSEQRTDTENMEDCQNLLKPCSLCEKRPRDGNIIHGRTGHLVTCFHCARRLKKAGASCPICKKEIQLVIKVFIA
Target sequence (Q00987 whole entry, looked up): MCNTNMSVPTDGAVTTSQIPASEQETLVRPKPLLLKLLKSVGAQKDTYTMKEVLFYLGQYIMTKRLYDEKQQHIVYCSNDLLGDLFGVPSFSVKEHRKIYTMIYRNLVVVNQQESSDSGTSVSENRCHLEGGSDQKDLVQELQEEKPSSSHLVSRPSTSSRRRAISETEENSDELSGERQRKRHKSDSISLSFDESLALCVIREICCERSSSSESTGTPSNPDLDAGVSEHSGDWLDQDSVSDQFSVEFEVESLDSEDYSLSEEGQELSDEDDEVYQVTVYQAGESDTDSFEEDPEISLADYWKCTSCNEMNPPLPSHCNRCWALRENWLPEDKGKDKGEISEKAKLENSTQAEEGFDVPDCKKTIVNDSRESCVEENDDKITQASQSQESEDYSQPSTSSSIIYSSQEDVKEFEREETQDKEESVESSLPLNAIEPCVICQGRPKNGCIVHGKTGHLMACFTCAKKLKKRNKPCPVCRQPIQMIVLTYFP
Jurkat NFkB inh – lowers PMA/ionomycin-induced NF-kB signal in Jurkat cells. PMA/ionomycin-induced NF-kB luciferase reporter, luminescence. inhibition, % at 4 µM. 0.53% of 330,000 active; in the data active means inhibition above about 50%
Beta cell apopt – blocks beta cell apoptosis; INS-1E cytokine-induced death, ATP luminescence, 48 h; percent of positive-control rescue, neutral wells zero; protection from apoptosis, % (no concentration beside the values); 0.8% of 300,000 active; AID 435005;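 active means Every replicate reaches about 75%, or at least half do and their mean reaches it too, limit read from the data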;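 further: 0% = cytokine-treated negative control wells and 100% = positive control rescue; higher means more ATP so stronger rescue from cytokine killing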
697 NFkB inh – inhibitors of the PMA/ionomycin-induced NF-kB reporter in 697 B cells; 697 B-cell NF-kB luciferase reporter, 16 h; inhibition, % at 4 µM; 0.33% of 330,000 active; AID 435022; in the data active means inhibition above about 35%
Gli-Sufu antag – Gli-Sufu pathway antagonism; Sufu-KO-LIGHT fibroblasts, Gli luciferase reporter luminescence; inhibition, % at 5 µM; 0.74% of 340,000 active; AID 588413;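 active means inhibition above about 55%, limit read from the data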;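 further: 0% = DMSO-treated cells and 100% = wells with medium but no cells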
The depositor's hits bear a star; . = no result shown.

SMILES	Mdm2 MdmX PPI	Jurkat NFkB inh	Beta cell apopt	697 NFkB inh	Gli-Sufu antag
COc1ccc2[nH]c3c(c2c1)CCN1C(=O)C(CC(=O)NCCCN(C)C)C[C@H](C(=O)N2CCCCC2)[C@@]31CCc1ccccc1 (some centres not stated)	33	.	.	15	-4
CN1CC(=O)N(CC(=O)NC2CCCCC2)C1=O	-4	-8	7	-2	8
Cn1cc([N+](=O)[O-])c(C(=O)Nc2cc(Oc3ccccc3)cc([N+](=O)[O-])c2)n1	.	.	0	.	10
O=C(CSC1=NCCS1)Nc1ccnc2ccccc12	3	16	104*	-47	49
Cc1ccc(C(=O)c2c3ccc([N+](=O)[O-])cc3[n+]([O-])n2CCC(N)=O)cc1	35	25	30	-97	37
C/C(=N\Nc1nc(C)cc(-c2ccccc2)n1)c1ccccc1	9	-44	82*	-38	-10
COc1cc(N/N=C/c2ccccc2O)ncn1	43	-53	88*	-96	-1
O=C(NCc1cccnc1)c1ccc(NC(=O)c2cccc([N+](=O)[O-])c2)cc1	11	-8	140*	-13	18
O=C(CN(CC1CCCO1)C(=O)CNS(=O)(=O)c1ccc(F)cc1)NC1CCCCC1 (configuration not stated)	6	7	2	10	-1
COc1ccccc1N1CCN(S(=O)(=O)c2ccc(-c3cnc(C4CC4)o3)cc2)CC1	26	-23	5	-61	6
Cc1ccc(S(=O)(=O)/N=C2\C=C(Nc3cccc(C(=O)O)c3)C(=O)c3ccccc32)c(C)c1	37	-13	95*	-42	12
O=S(=O)(Nc1nc2ccccc2s1)c1ccc(Cl)s1	26	0	81*	6	6
O=[N+]([O-])c1cc(/C=N/Nc2nc3ccccc3[nH]2)c(O)cc1O	.	.	94*	.	2
CN(CCCC(=O)NCCc1ccccc1)S(=O)(=O)c1ccc([N+](=O)[O-])cc1	13	-15	0	23	6
O=C(NC(=S)NNC(=O)c1cnccn1)c1ccc(F)cc1	45	7	79*	23	6
O=C(NCc1cccnc1)c1ccc(Cn2c(=S)[nH]c3ccc(Br)cc3c2=O)cc1	17	-12	98*	-22	1
COc1cc(/C=C/c2onc(C)c2[N+](=O)[O-])cc(OC)c1OC	31	21	-4	6	18
C#CCOCCOCCOCCNc1nc(N2CCN(C(=O)CCCCCCCCCCNC(=O)[C@H]([C@@H](C)CC)n3cc(CCCCN=C(N)N)nn3)CC2)nc(N2CCN(C(=O)CCCCCCCCCCNC(=O)[C@H](CO)n3cc(CCCCCN)nn3)CC2)n1	4	-7	108*	-20	11
CC(C)CN(C(=O)COC(=O)C12CC3CC(CC(Cl)(C3)C1)C2)c1c(N)n(Cc2ccccc2)c(=O)[nH]c1=O	29	-2	81*	26	10
CCOC(=O)N1CCN(c2ccc(S(=O)(=O)N(Cc3ccccc3)Cc3ccccc3)cn2)CC1	12	4	104*	-34	34
CCCCNC(=O)Cn1c(=O)c2c(ncn2CC)n(Cc2ccccc2)c1=O	-10	-7	-6	4	-5
c1cnc(N2CCN(Cc3c[nH]c4ccccc34)CC2)nc1	4	13	106*	-8	6
Cc1cccc2sc(NNC(=O)c3ccc(S(=O)(=O)N4CCCC(C)C4)cc3)nc12 (configuration not stated)	.	.	102*	.	-4
O=C1C(Cl)=C(O)C2(Cl)C(Cl)=C(Cl)C12Cl (configuration not stated)	.	.	.	.	-4
O=C(COC(=O)CCc1nc2ccccc2s1)Nc1nc(-c2ccccc2)cs1	-3	-21	0	-9	-23
SMILES	Mdm2 MdmX PPI	Jurkat NFkB inh	Beta cell apopt	697 NFkB inh	Gli-Sufu antag
COc1ccc(Br)cc1/C=N/NC(=O)c1ccc(COc2ccc3c(c2)CCC3)o1	19	-7	-9	-120	-70
Fc1ccc(-c2cc(-c3nnc4n3CCCCC4)c3ccccc3n2)cc1	3	-4	97*	-7	-4
COC(=O)c1ccc(-n2c(C)cc(C(=O)CSc3ccc(NC(C)=O)cc3)c2C)cc1	18	10	.	2	-8
CN(C)c1ccc(C=c2c3ccccc3n3c2cc(-c2ccccc2)[n+]3C)cc1	.	.	.	.	86*
Cc1cc(F)ccc1NC(=O)Cn1c(C)csc1=O	18	-7	2	10	6
O=C(OCC(=O)N1CCCC1=O)c1ccc(F)c(S(=O)(=O)N2CCOCC2)c1	17	-2	-2	8	-8
O=C(O)c1ccc(C(=O)C(=O)c2ccccc2)cc1	10	8	3	7	-1
COc1ccc(C2CC(=O)N(CC(=O)NCC3CCCO3)c3ccccc3S2)cc1 (configuration not stated)	12	4	4	-12	-13
COc1ccc(Cn2c(CCC(=O)Nc3ccc(CC#N)cc3)nc3cccnc32)cc1	3	-4	10	10	-5
CCN(CC)c1ccc(N=C2C(=O)Nc3ccccc32)cc1	1	1	87*	-16	-10
CCOC(=O)Cc1csc(SCC(=O)NC2CCC(C)CC2)n1 (configuration not stated)	-5	-5	2	-6	-22
C/C(=N\NC(=O)c1ccccc1NC(=O)c1ccc(Cl)cc1)c1ccncc1	-117	19	102*	-27	-46
O=C(CSCc1cccc(Br)c1)N=Nc1c(O)[nH]c2ccccc12	-5	-11	-5	5	7
Cc1ccccc1OC1C(=O)N(Cc2ccc3c(c2)OCO3)C1c1sccc1C (configuration not stated)	48	8	79*	-6	9
CN=c1scc(C)n1/N=C/c1cc(Br)c(O)c(Br)c1	-32	-8	3	1	0
COc1cccc2c1C(=O)c1c(O)c3c(c(O)c1C2=O)C[C@@](O)(C(=O)CO)C[C@@H]3OC1CC(N)C(O)C(C)O1 (some centres not stated)	.	.	.	.	91*
CC(=O)Nc1ccc2c(c1)ncn2C	9	-4	-5	20	1
CCOC(=O)/C(=C\c1ccc(OC(F)F)cc1)C1=Nn2c(nnc2-c2ccc(Cl)cc2)SC1	.	.	131*	.	56*
CCN(CCn1cccn1)C(=O)c1ccc(OC2CCN(C(=O)COC)CC2)cc1	19	15	-6	19	-9
Cc1ccc2nc(-c3ccc(N)cc3)sc2c1	-9	-85	3	-213	-80
O=C(NCc1cccnc1)c1ccc([N+](=O)[O-])cc1	18	-3	103*	-9	-22
CC(C)(C)c1ccc(OCc2ccc(C(=O)N/N=C/c3ccc(O)c(O)c3)cc2)cc1	16	-4	95*	-151	1
Cc1cc(C)cc(NC(=O)Nc2ccc(-n3ccc(C(F)(F)F)n3)cc2)c1	37	-26	30	-1	-2
CN(c1ccccc1)S(=O)(=O)c1ccc(C(=O)NNC(=O)c2ccccc2F)cc1	-14	8	.	20	-3
COc1cccc(/C=C2\Sc3ccc(C(=O)NCc4cccnc4)cc3N(C)C2=O)c1	12	1	7	-3	1
SMILES	Mdm2 MdmX PPI	Jurkat NFkB inh	Beta cell apopt	697 NFkB inh	Gli-Sufu antag
COc1cc(-c2noc(C)c2C#Cc2nccn2C)cc(OC)c1OC	48	13	-8	-14	10
CC(=O)Nc1cccc(C(=O)/C=C/c2ccc(N(C)C)cc2)c1	-19	-10	10	10	-11
CCn1c2ccccc2c2cc(N)ccc21	35	11	18	9	17
CCOC(=O)c1ccc(NC(=O)c2nc[nH]c2C(=O)N[C@@H](CC(C)C)C(=O)OC(C)(C)C)cc1	42	10	6	-14	6
COC1C=CC=C(C)C(=O)NC2=CC(=O)C(N)=C(CC(C)CC(OC)C(O)C(C)C=C(C)C1OC(N)=O)C2=O (configuration not stated)	.	.	.	.	69*
CC(=O)c1ccc(NC(=S)NCc2cccnc2)cc1	11	-20	100*	0	-1
